Experimental data as given in publication PMC12529666, “Dysregulation of AGO2-miRNA dynamics underlies the AGO2-associated Lessel–Kreienkamp syndrome”.

How the values were obtained:
Test in all cases: RNA Bind-n-Seq (nitrocellulose filter binding and sequencing); miR-122 guide loaded in AGO2; 60 min incubation; 30 mM Tris pH 8.0, 100 mM potassium acetate, 2 mM magnesium acetate, 0.5 mM TCEP, 0.005% NP-40, 0.01 mg/ml yeast tRNA; 3 nM AGO2-miR-122, 100 nM RNA library; 60; high values mean tight binding
Details in all cases: protein: recombinant; tags: His6 (N-terminal, pFastBac HTA)
[1] = biological target: AGO2 WT (phosphosite mutant background) (Homo sapiens, UniProt Q9UKV8 1-859, S387D;S824A;S828D;S831D;S834A)
Procedure, shortened: (§1)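 His-tagged AGO2 was expressed in Sf9 insect cells by baculovirus, loaded with a synthetic guide RNA, and purified by Ni-NTA and a biotinylated capture oligo. Bound RNA was extracted, reverse-transcribed, barcode-amplified and Illumina-sequenced. Fold enrichment is each sequence's read fraction divided by its input-library read fraction.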

AGO2 L192P = AGO2 L192P (Homo sapiens, UniProt Q9UKV8 1-859, L192P;S387D;S824A;S828D;S831D;S834A)
Procedure, shortened: as §1

AGO2 A367P = AGO2 A367P (Homo sapiens, UniProt Q9UKV8 1-859, A367P;S387D;S824A;S828D;S831D;S834A)
Procedure, shortened: as §1

AGO2 T357M = AGO2 T357M (Homo sapiens, UniProt Q9UKV8 1-859, T357M;S387D;S824A;S828D;S831D;S834A)
Procedure, shortened: as §1

AGO2 F182del = AGO2 F182del (Homo sapiens, UniProt Q9UKV8 1-859, S387D;S824A;S828D;S831D;S834A;del182-182)
Procedure, shortened: as §1

AGO2 L192P, sequence (Q9UKV8 whole entry L192P/S387D/S824A/S828D/S831D/S834A): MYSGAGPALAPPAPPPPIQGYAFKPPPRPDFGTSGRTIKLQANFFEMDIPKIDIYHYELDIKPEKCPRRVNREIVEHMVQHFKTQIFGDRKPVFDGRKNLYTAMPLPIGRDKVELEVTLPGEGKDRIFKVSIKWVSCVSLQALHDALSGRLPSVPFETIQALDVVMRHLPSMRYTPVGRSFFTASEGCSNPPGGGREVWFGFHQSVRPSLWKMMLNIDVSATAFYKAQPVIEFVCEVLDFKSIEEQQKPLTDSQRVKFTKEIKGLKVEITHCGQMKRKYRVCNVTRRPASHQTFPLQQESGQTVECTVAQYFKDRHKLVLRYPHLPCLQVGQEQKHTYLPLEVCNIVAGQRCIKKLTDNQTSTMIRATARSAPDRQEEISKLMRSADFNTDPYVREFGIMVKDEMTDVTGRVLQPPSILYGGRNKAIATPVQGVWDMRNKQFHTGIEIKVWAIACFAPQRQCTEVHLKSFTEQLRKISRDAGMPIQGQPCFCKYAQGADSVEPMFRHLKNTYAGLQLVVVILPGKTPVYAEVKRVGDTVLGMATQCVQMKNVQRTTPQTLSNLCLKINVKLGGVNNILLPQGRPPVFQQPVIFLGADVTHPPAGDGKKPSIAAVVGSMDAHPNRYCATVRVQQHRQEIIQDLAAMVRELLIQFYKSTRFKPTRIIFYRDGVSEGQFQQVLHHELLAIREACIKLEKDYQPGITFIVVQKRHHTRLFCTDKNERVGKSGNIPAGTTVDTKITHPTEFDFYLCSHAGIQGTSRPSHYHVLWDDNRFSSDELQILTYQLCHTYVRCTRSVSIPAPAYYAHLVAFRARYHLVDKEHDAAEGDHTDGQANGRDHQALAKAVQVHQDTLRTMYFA
AGO2 T357M, sequence (Q9UKV8 whole entry T357M/S387D/S824A/S828D/S831D/S834A): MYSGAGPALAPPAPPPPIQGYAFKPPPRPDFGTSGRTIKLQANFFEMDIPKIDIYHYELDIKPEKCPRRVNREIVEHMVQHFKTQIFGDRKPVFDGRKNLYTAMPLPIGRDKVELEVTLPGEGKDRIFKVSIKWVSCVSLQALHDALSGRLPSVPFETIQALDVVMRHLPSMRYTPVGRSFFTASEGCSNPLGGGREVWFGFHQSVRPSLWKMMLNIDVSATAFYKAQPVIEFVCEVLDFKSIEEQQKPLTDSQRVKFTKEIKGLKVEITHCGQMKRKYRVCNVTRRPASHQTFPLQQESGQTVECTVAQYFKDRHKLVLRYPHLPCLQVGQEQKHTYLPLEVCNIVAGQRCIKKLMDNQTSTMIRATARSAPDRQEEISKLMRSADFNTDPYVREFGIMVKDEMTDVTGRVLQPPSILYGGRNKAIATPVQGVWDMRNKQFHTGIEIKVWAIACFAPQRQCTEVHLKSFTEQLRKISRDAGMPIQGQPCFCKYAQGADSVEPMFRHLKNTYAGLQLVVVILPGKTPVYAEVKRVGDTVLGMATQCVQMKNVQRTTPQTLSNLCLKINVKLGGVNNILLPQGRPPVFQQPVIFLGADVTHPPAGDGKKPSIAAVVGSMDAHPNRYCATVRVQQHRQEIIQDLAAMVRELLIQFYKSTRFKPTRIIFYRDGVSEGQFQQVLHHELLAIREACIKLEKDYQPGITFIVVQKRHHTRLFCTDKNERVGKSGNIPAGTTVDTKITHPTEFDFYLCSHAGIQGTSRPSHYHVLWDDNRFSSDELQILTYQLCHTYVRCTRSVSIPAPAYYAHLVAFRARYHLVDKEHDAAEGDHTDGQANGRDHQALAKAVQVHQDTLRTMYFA
AGO2 WT (phosphosite mutant background), sequence (Q9UKV8 whole entry S387D/S824A/S828D/S831D/S834A): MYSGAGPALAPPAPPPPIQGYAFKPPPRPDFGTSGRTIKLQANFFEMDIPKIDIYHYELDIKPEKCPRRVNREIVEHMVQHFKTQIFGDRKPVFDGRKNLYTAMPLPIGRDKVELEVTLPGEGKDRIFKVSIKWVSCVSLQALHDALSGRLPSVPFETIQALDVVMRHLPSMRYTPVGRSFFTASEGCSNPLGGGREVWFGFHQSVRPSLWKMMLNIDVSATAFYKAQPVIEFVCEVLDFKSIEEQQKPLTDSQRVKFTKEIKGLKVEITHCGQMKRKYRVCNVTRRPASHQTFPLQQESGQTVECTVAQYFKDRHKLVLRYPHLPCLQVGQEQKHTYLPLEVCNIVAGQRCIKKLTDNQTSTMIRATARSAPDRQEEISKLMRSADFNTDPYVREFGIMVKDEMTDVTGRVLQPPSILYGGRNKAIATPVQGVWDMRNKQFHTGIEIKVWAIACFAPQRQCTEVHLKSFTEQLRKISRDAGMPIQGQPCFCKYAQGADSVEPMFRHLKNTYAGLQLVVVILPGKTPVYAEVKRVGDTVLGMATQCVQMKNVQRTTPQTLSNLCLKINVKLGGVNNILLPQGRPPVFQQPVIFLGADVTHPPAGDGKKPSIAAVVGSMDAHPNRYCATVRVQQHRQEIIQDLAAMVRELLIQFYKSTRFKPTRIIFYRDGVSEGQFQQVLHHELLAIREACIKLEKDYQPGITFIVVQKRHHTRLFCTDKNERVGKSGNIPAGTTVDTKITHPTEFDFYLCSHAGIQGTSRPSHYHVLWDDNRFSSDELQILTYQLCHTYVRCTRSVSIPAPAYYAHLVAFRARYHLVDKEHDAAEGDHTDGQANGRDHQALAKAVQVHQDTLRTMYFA
AGO2 A367P, sequence (Q9UKV8 whole entry A367P/S387D/S824A/S828D/S831D/S834A): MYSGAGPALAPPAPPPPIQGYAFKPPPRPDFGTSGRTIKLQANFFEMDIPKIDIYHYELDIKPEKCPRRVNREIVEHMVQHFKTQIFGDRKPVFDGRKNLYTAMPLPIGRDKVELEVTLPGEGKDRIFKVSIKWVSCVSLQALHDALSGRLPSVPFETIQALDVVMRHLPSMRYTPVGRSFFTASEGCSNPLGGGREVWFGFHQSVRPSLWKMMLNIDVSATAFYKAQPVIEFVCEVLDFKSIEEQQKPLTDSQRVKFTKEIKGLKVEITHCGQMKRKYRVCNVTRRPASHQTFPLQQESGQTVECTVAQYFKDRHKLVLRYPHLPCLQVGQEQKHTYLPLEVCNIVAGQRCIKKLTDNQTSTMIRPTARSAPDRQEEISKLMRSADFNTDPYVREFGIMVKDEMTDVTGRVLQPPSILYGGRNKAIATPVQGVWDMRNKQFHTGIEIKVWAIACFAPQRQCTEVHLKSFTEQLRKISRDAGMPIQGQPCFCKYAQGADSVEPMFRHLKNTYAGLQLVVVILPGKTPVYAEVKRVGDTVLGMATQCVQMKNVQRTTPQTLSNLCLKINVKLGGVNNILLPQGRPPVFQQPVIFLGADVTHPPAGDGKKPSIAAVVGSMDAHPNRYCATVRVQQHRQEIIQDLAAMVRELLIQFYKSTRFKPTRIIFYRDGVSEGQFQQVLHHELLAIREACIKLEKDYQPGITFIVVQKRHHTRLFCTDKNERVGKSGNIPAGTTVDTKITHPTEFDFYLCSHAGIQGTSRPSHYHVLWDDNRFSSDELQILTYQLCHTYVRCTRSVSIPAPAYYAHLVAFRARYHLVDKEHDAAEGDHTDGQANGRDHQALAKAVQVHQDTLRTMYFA
AGO2 F182del, sequence (Q9UKV8 other isoform, or with tags, fused parts or gaps S387D;S824A;S828D;S831D;S834A;del182-182): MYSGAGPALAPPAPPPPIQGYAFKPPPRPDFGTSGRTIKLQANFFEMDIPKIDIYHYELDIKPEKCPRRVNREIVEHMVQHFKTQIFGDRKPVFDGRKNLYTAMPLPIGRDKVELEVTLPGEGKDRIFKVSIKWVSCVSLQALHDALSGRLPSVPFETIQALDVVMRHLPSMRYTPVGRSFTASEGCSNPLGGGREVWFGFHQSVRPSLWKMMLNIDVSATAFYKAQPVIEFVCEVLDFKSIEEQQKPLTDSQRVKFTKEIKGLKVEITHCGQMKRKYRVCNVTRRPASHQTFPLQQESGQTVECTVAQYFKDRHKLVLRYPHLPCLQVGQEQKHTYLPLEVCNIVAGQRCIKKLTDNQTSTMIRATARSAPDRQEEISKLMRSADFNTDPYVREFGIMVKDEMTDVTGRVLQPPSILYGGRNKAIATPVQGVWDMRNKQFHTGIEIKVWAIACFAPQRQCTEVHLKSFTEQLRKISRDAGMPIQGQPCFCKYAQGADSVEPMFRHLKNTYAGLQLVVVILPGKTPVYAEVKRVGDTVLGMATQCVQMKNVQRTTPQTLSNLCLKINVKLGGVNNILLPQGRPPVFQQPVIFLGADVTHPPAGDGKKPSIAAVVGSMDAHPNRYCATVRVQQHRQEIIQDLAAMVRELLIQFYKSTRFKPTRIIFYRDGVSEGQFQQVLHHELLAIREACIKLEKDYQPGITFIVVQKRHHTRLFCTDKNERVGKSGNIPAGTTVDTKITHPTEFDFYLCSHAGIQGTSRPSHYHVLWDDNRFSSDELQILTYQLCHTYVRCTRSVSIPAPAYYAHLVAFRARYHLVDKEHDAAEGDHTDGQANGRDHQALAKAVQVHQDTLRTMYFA

Binder	binding signal [1]	binding signal (AGO2 L192P)	binding signal (AGO2 A367P)	binding signal (AGO2 T357M)	binding signal (AGO2 F182del)
ACGTTCCA (ssRNA, constant regions annealed to DNA blockers; guide miR-122 5' phosphate) RNA 1: GAGUUCUACAGUCCGACGAUCCCAACACGUUCCACACCUGGAAUUCUCGGGUGCCAA RNA 2: UGGAGUGUGACAAUGGUGUUUG DNA 1: GATCGTCGGACTGTAGAACTC DNA 2: TTGGCACCCGAGAATTCCA	0.137 fold enrichment over input	0.603 fold enrichment over input	0.333 fold enrichment over input	0.66 fold enrichment over input	0.976 fold enrichment over input
ATGCCCCA (ssRNA, constant regions annealed to DNA blockers; guide miR-122 5' phosphate) RNA 1: GAGUUCUACAGUCCGACGAUCCCAACAUGCCCCACACCUGGAAUUCUCGGGUGCCAA RNA 2: UGGAGUGUGACAAUGGUGUUUG DNA 1: GATCGTCGGACTGTAGAACTC DNA 2: TTGGCACCCGAGAATTCCA		0.494 fold enrichment over input	0.191 fold enrichment over input	0.652 fold enrichment over input	0.191 fold enrichment over input
GTGCTCTG (ssRNA, constant regions annealed to DNA blockers; guide miR-122 5' phosphate) RNA 1: GAGUUCUACAGUCCGACGAUCCCAACGUGCUCUGCACCUGGAAUUCUCGGGUGCCAA RNA 2: UGGAGUGUGACAAUGGUGUUUG DNA 1: GATCGTCGGACTGTAGAACTC DNA 2: TTGGCACCCGAGAATTCCA	0.123 fold enrichment over input	0.483 fold enrichment over input	0.182 fold enrichment over input	0.67 fold enrichment over input	
ATACTCCA (ssRNA, constant regions annealed to DNA blockers; guide miR-122 5' phosphate) RNA 1: GAGUUCUACAGUCCGACGAUCCCAACAUACUCCACACCUGGAAUUCUCGGGUGCCAA RNA 2: UGGAGUGUGACAAUGGUGUUUG DNA 1: GATCGTCGGACTGTAGAACTC DNA 2: TTGGCACCCGAGAATTCCA	1.32 fold enrichment over input	4.64 fold enrichment over input	6.04 fold enrichment over input	1.16 fold enrichment over input	8.59 fold enrichment over input
GTGTCTCA (ssRNA, constant regions annealed to DNA blockers; guide miR-122 5' phosphate) RNA 1: GAGUUCUACAGUCCGACGAUCCCAACGUGUCUCACACCUGGAAUUCUCGGGUGCCAA RNA 2: UGGAGUGUGACAAUGGUGUUUG DNA 1: GATCGTCGGACTGTAGAACTC DNA 2: TTGGCACCCGAGAATTCCA	0.126 fold enrichment over input	0.486 fold enrichment over input	0.222 fold enrichment over input	0.585 fold enrichment over input	0.387 fold enrichment over input
ACGCTCTG (ssRNA, constant regions annealed to DNA blockers; guide miR-122 5' phosphate) RNA 1: GAGUUCUACAGUCCGACGAUCCCAACACGCUCUGCACCUGGAAUUCUCGGGUGCCAA RNA 2: UGGAGUGUGACAAUGGUGUUUG DNA 1: GATCGTCGGACTGTAGAACTC DNA 2: TTGGCACCCGAGAATTCCA	0.132 fold enrichment over input	0.394 fold enrichment over input	0.169 fold enrichment over input	0.539 fold enrichment over input	0.149 fold enrichment over input
GCGCCCCA (ssRNA, constant regions annealed to DNA blockers; guide miR-122 5' phosphate) RNA 1: GAGUUCUACAGUCCGACGAUCCCAACGCGCCCCACACCUGGAAUUCUCGGGUGCCAA RNA 2: UGGAGUGUGACAAUGGUGUUUG DNA 1: GATCGTCGGACTGTAGAACTC DNA 2: TTGGCACCCGAGAATTCCA		0.498 fold enrichment over input	0.192 fold enrichment over input	0.741 fold enrichment over input	
ACGTTTTA (ssRNA, constant regions annealed to DNA blockers; guide miR-122 5' phosphate) RNA 1: GAGUUCUACAGUCCGACGAUCCCAACACGUUUUACACCUGGAAUUCUCGGGUGCCAA RNA 2: UGGAGUGUGACAAUGGUGUUUG DNA 1: GATCGTCGGACTGTAGAACTC DNA 2: TTGGCACCCGAGAATTCCA		0.447 fold enrichment over input	0.21 fold enrichment over input	0.571 fold enrichment over input	0.204 fold enrichment over input
GTGCCCCA (ssRNA, constant regions annealed to DNA blockers; guide miR-122 5' phosphate) RNA 1: GAGUUCUACAGUCCGACGAUCCCAACGUGCCCCACACCUGGAAUUCUCGGGUGCCAA RNA 2: UGGAGUGUGACAAUGGUGUUUG DNA 1: GATCGTCGGACTGTAGAACTC DNA 2: TTGGCACCCGAGAATTCCA	0.123 fold enrichment over input	0.464 fold enrichment over input	0.227 fold enrichment over input	0.677 fold enrichment over input	0.158 fold enrichment over input
ACACCTTG (ssRNA, constant regions annealed to DNA blockers; guide miR-122 5' phosphate) RNA 1: GAGUUCUACAGUCCGACGAUCCCAACACACCUUGCACCUGGAAUUCUCGGGUGCCAA RNA 2: UGGAGUGUGACAAUGGUGUUUG DNA 1: GATCGTCGGACTGTAGAACTC DNA 2: TTGGCACCCGAGAATTCCA		0.422 fold enrichment over input	0.169 fold enrichment over input	0.452 fold enrichment over input	0.318 fold enrichment over input
